What all share (set-up): scale not given: direction of the effect not stated beside the values
The target of assay [1] is Protein translocase subunit SecA (Escherichia coli (strain K12)) (UniProt P10408). The assay is described as follows: Assay to Identify E. coli SecA ATPase Inhibitors. It is filed as functional. To be noted: 30 µM.
In assay [2] the target is T1, Ubiquitin-activating enzyme e1, putative (Leishmania donovani (strain BPK282A1)) (UniProt E9BSI1).
T1 sequence (whole entry): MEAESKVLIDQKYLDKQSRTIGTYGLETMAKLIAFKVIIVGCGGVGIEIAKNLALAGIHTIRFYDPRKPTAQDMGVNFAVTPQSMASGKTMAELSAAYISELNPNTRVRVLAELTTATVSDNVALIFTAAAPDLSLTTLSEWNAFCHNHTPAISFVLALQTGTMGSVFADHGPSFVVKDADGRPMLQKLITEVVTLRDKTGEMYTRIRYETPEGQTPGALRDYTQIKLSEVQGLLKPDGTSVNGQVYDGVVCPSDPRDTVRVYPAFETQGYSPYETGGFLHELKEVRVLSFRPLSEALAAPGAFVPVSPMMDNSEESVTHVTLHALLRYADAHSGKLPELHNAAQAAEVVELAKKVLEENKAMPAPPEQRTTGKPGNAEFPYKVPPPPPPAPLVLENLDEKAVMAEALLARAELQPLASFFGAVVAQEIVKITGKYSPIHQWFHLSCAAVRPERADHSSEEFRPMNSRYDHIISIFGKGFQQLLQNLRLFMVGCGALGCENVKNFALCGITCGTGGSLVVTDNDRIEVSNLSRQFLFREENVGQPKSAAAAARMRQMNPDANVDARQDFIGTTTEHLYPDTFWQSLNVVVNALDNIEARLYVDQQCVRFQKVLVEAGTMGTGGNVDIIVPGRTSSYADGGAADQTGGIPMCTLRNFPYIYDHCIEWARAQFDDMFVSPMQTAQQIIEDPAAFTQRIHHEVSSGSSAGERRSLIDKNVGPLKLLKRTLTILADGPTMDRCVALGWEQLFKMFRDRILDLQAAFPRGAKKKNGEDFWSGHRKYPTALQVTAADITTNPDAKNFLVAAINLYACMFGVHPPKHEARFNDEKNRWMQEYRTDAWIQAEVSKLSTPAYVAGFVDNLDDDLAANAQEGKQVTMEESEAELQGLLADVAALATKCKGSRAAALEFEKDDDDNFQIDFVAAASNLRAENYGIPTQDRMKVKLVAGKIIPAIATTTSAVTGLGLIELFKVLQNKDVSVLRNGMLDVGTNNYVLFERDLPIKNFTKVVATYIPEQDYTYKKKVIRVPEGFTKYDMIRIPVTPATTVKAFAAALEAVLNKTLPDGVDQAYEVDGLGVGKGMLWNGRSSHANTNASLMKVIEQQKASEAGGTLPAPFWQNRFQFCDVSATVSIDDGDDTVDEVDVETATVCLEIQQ
The assay is described as follows: Leishmania donovani Ubiquitin Activating Enzyme (LdE1). It counts as functional. To be noted: 30 µM.

Assay [3] deals with AMP-activated protein kinase, AMPK (Homo sapiens) (UniProt P54646+O43741+P54619+Q9UGJ0+Q9Y478+Q13131+Q9UGI9). The assay is described as follows: AMP-dependent Kinase enzyme assay. An in vitro enzyme assay that detects ADP turnover that is directly proportional to AMPK activity. This uses naive AMPK that is activated during the assay with MK-8722. To be noted: 30 µM. It is filed as functional.

In assay [4] the target is Sialic acid-binding Ig-like lectin 9 (Homo sapiens) (UniProt Q9Y336). The assay is described as follows: Hs-Siglec9 ALPHAscreen SOP 20170721. To be noted: 10 µM. Background: Bead proximity is the source of the signal in Alpha formats.
Chain of Sialic acid-binding Ig-like lectin 9 (Homo sapiens) (Q9Y336 whole entry): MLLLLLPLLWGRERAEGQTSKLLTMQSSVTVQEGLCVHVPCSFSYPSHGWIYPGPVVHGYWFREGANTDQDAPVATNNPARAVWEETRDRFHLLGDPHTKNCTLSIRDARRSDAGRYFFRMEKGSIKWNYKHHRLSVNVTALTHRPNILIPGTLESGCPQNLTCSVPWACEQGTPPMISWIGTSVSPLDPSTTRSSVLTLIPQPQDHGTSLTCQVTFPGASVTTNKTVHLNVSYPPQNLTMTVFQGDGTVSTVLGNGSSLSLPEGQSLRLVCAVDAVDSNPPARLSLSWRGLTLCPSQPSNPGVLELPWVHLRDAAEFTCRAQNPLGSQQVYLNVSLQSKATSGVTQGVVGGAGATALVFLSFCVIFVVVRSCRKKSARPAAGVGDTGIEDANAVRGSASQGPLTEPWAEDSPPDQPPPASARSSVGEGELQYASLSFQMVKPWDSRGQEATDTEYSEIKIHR
Assay [5] deals with Trypanosoma cruzi. The assay is described as follows: Trypanosoma cruzi phosphomannomutase and mannose-1-phosphate guanylyltransferase assay. It is filed as functional. The note with it: 10 µM.
In assay [6] the target is T2, Arginase-2, mitochondrial (Homo sapiens) (UniProt P78540).
T2 sequence (whole entry): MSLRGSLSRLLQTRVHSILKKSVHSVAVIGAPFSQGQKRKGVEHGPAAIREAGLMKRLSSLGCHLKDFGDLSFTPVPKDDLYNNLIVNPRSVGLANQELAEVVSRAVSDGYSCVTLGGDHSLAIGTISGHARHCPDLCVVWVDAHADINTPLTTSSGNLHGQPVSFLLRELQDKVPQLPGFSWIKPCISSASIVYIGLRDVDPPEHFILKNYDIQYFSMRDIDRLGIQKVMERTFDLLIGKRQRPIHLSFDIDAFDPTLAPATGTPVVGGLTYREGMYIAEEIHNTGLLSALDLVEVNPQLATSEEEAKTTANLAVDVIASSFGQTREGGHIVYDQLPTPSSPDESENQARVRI
The assay is described as follows: in vitro enzyme assay to detect the production of urea directly proportional to the activity of Arginase II. Further: in the data most compounds retested in dose-response had high values. It is filed as functional. To be noted: 33.3 µM.

For assay [7], the target named is T3, Proteasome subunit beta (Trypanosoma cruzi) (UniProt O96673).
T3 sequence (whole entry): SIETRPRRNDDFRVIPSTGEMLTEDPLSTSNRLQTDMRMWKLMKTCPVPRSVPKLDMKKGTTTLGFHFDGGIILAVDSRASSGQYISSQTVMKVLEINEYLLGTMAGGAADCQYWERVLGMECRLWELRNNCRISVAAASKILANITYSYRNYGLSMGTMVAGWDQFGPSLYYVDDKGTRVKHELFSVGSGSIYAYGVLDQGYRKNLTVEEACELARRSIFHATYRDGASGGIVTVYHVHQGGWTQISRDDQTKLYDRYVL
The assay is described as follows: Trypanosoma cruzi proteasome chymotrypsin-like activity (TcProtChymo) assay. Further: in the data most compounds retested in dose-response had high values. It counts as functional. To be noted: 9.37 µM.

For assay [8], the species on record is Homo sapiens. The assay is described as follows: To identify inhibition of the IFN signalling (Jak-Stat) pathway via expression of an eGFP reporter gene under the control of an IFN-stimulated response element (ISRE) containing MxA promoter. It is filed as functional. The note with it: 30 µM. Background: In a reporter assay the amount or activity of a reporter protein is the signal.

Assay [9] has as its target T4, Tyrosyl-tRNA synthetase, putative (Trypanosoma cruzi (strain CL Brener)) (UniProt Q4DSP6).
T4 sequence (whole entry): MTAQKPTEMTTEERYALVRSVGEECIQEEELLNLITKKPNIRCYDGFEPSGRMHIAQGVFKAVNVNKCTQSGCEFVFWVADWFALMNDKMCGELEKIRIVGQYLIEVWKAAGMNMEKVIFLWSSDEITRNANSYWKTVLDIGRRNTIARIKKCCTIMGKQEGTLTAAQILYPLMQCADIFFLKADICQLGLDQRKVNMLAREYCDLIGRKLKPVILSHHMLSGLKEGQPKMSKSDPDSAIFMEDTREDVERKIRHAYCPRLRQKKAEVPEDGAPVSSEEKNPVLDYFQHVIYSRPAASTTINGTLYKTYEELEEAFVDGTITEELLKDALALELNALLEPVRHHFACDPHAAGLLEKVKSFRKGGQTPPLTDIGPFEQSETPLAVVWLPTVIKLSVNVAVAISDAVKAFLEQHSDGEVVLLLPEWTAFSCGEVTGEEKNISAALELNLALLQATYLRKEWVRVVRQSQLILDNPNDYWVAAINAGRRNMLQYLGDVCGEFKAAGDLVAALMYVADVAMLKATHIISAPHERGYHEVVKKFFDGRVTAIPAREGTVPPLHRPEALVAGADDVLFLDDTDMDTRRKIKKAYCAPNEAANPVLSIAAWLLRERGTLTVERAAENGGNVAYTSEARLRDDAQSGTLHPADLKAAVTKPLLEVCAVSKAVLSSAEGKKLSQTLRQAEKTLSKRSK
The assay is described as follows: Trypanosoma cruzi tyrosyl tRNA synthetase (TcYRS) _High Tyrosine SOP. Further: in the data most compounds retested in dose-response had high values. It counts as functional. The note with it: 30 µM.

Assay [10] concerns the target T4, Tyrosyl-tRNA synthetase, putative (Trypanosoma cruzi (strain CL Brener)). The assay is described as follows: Trypanosoma cruzi tyrosyl tRNA synthetase (TcYRS) SOP. To be noted: 30 µM. It counts as functional.
The target in assay [11] is Chromo domain-containing protein 1 (Saccharomyces cerevisiae (strain ATCC 204508 / S288c) (Baker's yeast)) (UniProt P32657). The assay is described as follows: ScCHD-1 Enzyme Inhibition Assay. Further: in the data most compounds retested in dose-response had high values. It counts as functional. To be noted: 30 µM.
Chain of Chromo domain-containing protein 1 (Saccharomyces cerevisiae (strain ATCC 204508 / S288c) (Baker's yeast)) (P32657 whole entry, the tested form may be a part): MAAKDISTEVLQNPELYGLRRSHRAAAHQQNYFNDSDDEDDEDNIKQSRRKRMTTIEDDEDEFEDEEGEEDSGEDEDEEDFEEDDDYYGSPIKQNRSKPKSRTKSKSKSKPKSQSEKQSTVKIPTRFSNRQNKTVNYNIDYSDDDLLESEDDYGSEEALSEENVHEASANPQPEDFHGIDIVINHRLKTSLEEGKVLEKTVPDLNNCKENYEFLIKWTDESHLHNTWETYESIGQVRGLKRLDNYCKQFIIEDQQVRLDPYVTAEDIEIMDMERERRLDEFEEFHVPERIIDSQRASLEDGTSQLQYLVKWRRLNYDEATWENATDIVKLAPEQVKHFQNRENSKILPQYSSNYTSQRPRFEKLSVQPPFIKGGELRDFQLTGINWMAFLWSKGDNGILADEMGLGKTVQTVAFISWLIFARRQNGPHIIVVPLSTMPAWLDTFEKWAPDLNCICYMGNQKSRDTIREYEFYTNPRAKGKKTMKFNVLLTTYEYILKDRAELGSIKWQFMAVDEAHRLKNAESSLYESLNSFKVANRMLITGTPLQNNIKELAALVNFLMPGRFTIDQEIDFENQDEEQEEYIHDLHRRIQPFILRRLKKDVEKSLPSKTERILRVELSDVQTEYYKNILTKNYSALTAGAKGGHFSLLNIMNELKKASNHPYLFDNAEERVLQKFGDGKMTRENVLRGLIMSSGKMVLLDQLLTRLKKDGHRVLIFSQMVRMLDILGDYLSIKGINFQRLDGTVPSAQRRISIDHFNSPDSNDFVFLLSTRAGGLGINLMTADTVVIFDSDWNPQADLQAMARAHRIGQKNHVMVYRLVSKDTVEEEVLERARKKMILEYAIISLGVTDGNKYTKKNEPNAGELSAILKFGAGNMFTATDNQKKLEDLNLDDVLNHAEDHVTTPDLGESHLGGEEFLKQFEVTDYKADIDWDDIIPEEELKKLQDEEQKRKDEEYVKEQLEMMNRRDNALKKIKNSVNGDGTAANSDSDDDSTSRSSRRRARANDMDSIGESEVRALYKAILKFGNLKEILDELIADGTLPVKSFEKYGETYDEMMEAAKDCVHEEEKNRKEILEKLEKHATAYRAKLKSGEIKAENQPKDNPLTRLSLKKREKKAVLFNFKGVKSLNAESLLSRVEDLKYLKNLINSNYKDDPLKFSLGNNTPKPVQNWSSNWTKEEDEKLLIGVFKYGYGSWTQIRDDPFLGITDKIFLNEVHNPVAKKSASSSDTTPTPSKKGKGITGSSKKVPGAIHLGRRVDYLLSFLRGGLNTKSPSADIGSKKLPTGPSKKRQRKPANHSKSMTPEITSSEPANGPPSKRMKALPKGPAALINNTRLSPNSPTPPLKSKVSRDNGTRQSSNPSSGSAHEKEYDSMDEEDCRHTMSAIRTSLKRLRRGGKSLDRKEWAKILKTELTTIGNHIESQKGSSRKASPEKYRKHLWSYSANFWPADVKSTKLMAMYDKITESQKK

For some assays here: Measured potencies and affinities stand elsewhere.

Chain of Protein translocase subunit SecA (Escherichia coli (strain K12)) (P10408 whole entry): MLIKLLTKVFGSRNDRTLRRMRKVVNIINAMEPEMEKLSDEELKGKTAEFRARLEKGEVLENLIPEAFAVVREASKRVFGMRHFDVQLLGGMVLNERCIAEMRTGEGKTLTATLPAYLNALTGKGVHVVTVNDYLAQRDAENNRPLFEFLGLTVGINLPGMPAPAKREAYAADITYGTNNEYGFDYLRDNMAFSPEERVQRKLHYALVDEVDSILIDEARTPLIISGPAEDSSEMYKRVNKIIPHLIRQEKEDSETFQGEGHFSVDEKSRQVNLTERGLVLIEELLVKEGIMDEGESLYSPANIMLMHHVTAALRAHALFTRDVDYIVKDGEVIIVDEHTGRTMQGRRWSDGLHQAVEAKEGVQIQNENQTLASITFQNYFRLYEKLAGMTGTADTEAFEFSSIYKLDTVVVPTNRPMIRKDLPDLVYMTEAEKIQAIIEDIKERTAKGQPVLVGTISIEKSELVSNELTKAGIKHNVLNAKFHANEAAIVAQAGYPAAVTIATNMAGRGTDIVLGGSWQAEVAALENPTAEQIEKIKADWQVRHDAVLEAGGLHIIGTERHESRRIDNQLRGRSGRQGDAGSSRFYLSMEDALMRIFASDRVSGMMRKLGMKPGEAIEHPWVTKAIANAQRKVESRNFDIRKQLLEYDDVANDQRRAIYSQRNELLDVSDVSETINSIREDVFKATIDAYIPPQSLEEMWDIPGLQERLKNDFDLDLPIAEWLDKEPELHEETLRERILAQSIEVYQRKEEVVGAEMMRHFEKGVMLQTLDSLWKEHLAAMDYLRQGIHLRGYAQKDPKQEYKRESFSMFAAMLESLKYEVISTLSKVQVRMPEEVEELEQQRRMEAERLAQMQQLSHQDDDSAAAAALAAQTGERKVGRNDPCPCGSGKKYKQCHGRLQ

Consider `CC(C)NC(=O)c1sccc1N(C)S(=O)(=O)c1ccc(Cl)cc1`, for which the Percent Effect was 2.02% in assay [1]; 7.89% in assay [2]; 10.6% in assay [3]; -13% in assay [4]; -7.5% in assay [5]; 11.8% in assay [6]. Moreover, the Percent Effect in assay [7] was 13.1%; in [8] it was 22.6%; in [9], -2.13%; in assay [10], 0%; in assay [11], -5.6%.

Turning to `Cc1ccc(N2CC[C@H]3OCC[C@@]3(C(=O)NC(C)C)C2)nn1`, the Percent Effect is -2.37% in assay [1]; 2.7% in assay [2]; -2.16% in [3]; 0.317% in assay [4]; 2.15% in [5]; 16.7% in assay [6]. Moreover, the Percent Effect was 6.85% in assay [7]; 4.31% in assay [8]; 6.93% in [9]; 18.3% in assay [10]; -5.52% in assay [11].

With `CC(C)Cc1cc(NC(=O)c2ccc(=O)[nH]n2)n(C)n1`, the Percent Effect is -8.11% in assay [1]; 18.2% in assay [2]; -1.51% in [3]; 12.1% in assay [4]; 3.75% in assay [5]; 2.85% in assay [6]. Besides, the Percent Effect in [7] was 4.73%; in [8], 0.756%; in assay [9] it was 8.74%; in assay [10], 24.4%; in assay [11], -11.8%.

`CN(Cc1csc(-c2cccs2)n1)C(=O)CCn1ccccc1=O`: the Percent Effect in assay [1] was -4.95%; in [2] it was 8%; in assay [3], -1.99%; in assay [4] it was 4.47%; in assay [5], -1.07%; in assay [6] it was 5.21%. In addition, the Percent Effect in assay [7] was 22.7%; in assay [8] it was 10.8%; in assay [9], 3.83%; in assay [10], 11.1%; in assay [11], -4.75%.

In the case of `Cc1ccc(-c2nnc(CN3CCc4cnc(C)nc4C3)o2)cc1`, the Percent Effect was -4.56% in assay [1]; 0% in [2]; -17.5% in assay [3]; 15.5% in assay [4]; 11.2% in assay [5]; -13.9% in [6]. Also, the Percent Effect in [7] is 10.4%; in [8], 15.6%; in assay [9], 18.8%; in assay [10] it was 30.5%; in assay [11] it was -10.7%.

As for `CCc1n[nH]c(C2CN(CCc3cccs3)CCO2)n1` (stereo not given), the Percent Effect in assay [1] was -7.68%; in [2] it was 11.4%; in assay [3] it was -4.38%; in assay [4] it was -6.28%; in [5] it was 3.38%; in assay [6] it was -1.94%. In addition, the Percent Effect is 8.06% in assay [7]; -6.82% in assay [8]; 2.08% in [9]; 17.7% in assay [10]; -43.9% in assay [11].

`Cc1cn2c(n1)CCC(NC(=O)CCC(F)(F)F)C2` (stereo not given): the Percent Effect in assay [1] is -7.86%; in assay [2], -7.89%; in assay [3], -7.17%; in [4] it was 16.2%; in assay [5] it was 5.51%; in assay [6], 0.36%. Moreover, the Percent Effect in assay [7] is 3.64%; in assay [8] it was -6.31%; in [9], 3.45%; in assay [10], 16.1%; in assay [11], -6.39%.

Consider `O=C1CCSCC(C(=O)N2CCCC2)N1` (stereo not given), for which the Percent Effect in assay [1] was -1.89%; in assay [2], 0%; in assay [3], 2.29%; in assay [4], -5.9%; in [5] it was -3.33%; in assay [6], -1.36%. Moreover, the Percent Effect in assay [7] is 3.37%; in assay [8] it was -3.33%; in [9] it was 1.07%; in assay [10], 5%; in assay [11], -1.55%.

Turning to `CN(Cc1ccc(F)cc1)C(=O)CN1CCOC(Cn2cncn2)C1` (stereo not given), the Percent Effect in [1] was 0.893%; in [2] it was 17.7%; in assay [3], -2.68%; in assay [4], -5.85%; in assay [5], -7.65%; in [6], -1.52%. In addition, the Percent Effect in assay [7] is 17.6%; in [8], 36%; in [9], 1.48%; in assay [10], 3.8%; in [11], -4.1%.

With `CC[C@@]1(O)CCN(C(=O)c2ccc(-c3cccc(F)c3)cc2)C[C@H]1O`, the Percent Effect in assay [1] was -2.8%; in [2], 4.17%; in assay [3] it was -2.66%; in [4] it was -8.29%; in assay [5], -3.6%; in assay [6], 0.883%. The Percent Effect in [7] is 13.3%; in assay [8], 16.4%; in assay [9], 2.1%; in assay [10] it was 10.3%; in assay [11] it was -3.01%.

Values taken from ChEMBL document CHEMBL3988442, “University of Dundee, Small-Polar-MMV Screening Library” (2021).
